According to PubChem BioAssay AID1159580 (chemical genetic matrix, 2015):
Values joined by “and” are separate entries in the source; they are usually repeats but may differ in a detail not shown here. Identical values can stand only once. Out of some 5,500 compounds screened, about 2,000 (36%) were called active. Another 18% or so got no clear call; they are omitted. Cut-off read from the data, not from the text of the source: active = normalized growth mostly below about 0.91 (no sharp cut-off); inconclusive = no clear call, values can overlap the other calls; inactive = mostly above about 0.92. The list shows a part of the results.

Test: chemical genetic growth profiling, strain panel (AID 1159580);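 note: tested at 20 µM; growth read once vehicle control cultures reached saturation at 30 °C; 1 = growth at the plate median or of vehicle wells; lower values mean less growth of the strain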
Conditions: S. cerevisiae deletion strains, growth OD

Measured: normalized growth

O=c1[nH]oc2c1CCNC2
inactive: locus YAL013W, strain DEP1, hits give low values 1 and 1.01 | locus YAL021C, strain ccr4, hits give low values 1.01 | locus YAL026C, strain drs2, hits give low values 1.01 | locus YAL030W, strain snc1, hits give low values 0.998 | locus YAL040C, strain CLN3, hits give low values 0.99 | locus YBL061C, strain skt5, hits give low values 1 | locus YBR009C, strain hhf1, hits give low values 0.987 | locus YBR021W, strain FUR4, hits give low values 1.01 | locus YBR023C, strain chs3, hits give low values 0.998 | locus YBR171W, strain sec66, hits give low values 0.985 | locus YBR229C, strain ROT2, hits give low values 1 | locus YBR231C, strain swc5, hits give low values 0.976 | locus YBR279W, strain paf1, hits give low values 1.01 | locus YCL011C, strain gbp2, hits give low values 1.01 | locus YCL016C, strain dcc1, hits give low values 1 | locus YCL029C, strain bik1, hits give low values 0.97 | locus YCL061C, strain MRC1 (second series), hits give low values 1 | locus YCL069W, strain vba3, hits give low values 1 | locus YCR088W, strain abp1, hits give low values 0.999 | locus YDL005C, strain med2, hits give low values 1 | locus YDL035C, strain GPR1, hits give low values 0.999 | locus YDL040C, strain nat1, hits give low values 0.992 | locus YDL074C, strain BRE1, hits give low values 1.04 | locus YDL101C, strain DUN1, hits give low values 1.01 | locus YDL134C, strain PPH21, hits give low values 1.01 | locus YDL185W, strain tfp1, hits give low values 0.964 | locus YDL192W, strain arf1, hits give low values 0.976 | locus YDR001C, strain nth1, hits give low values 0.996 | locus YDR069C, strain doa4, hits give low values 0.993 | locus YDR101C, strain arx1, hits give low values 0.997 | locus YDR137W, strain rgp1, hits give low values 1.02 | locus YDR150W, strain NUM1, hits give low values 0.996 and 0.999 | locus YDR159W, strain sac3, hits give low values 0.973 | locus YDR162C, strain NBP2, hits give low values 1.02 | locus YDR195W, strain ref2 0.947 | locus YDR297W, strain sur2, hits give low values 1.01 | locus YDR318W, strain mcm21, hits give low values 0.966 | locus YDR334W, strain swr1, hits give low values 1 | locus YDR335W, strain msn5, hits give low values 1 | locus YDR363W, strain ESC2, hits give low values 1.01 | locus YDR388W, hits give low values 0.986 | locus YDR392W, strain spt3, hits give low values 1.01 | locus YDR502C, strain sam2, hits give low values 1 | locus YEL003W, strain gim4, hits give low values 0.998 | locus YEL037C, strain rad23, hits give low values 0.999 | locus YEL061C, strain CIN8 (second series), hits give low values 0.998 | locus YEL061C, strain CIN8, hits give low values 0.999 | locus YER002W, strain NOP16, hits give low values 1 | locus YER015W, strain faa2, hits give low values 1.01 | locus YER016W, strain bim1, hits give low values 1 | locus YER110C, hits give low values 0.967 | locus YER111C, strain swi4, hits give low values 0.994 | locus YER155C, strain BEM2 (second series), hits give low values 0.978 | locus YER155C, strain BEM2, hits give low values 0.998 | locus YER167W, strain BCK2, hits give low values 0.973 | locus YFR010W, strain ubp6, hits give low values 1.01 | locus YGL078C, strain dbp3, hits give low values 0.994 | locus YGL086W, strain mad1, hits give low values 0.963 | locus YGL167C, strain pmr1, hits give low values 0.999 | locus YGL173C, strain kem1, hits give low values 1.01 | locus YGL227W, strain vid30, hits give low values 0.994 | locus YGL240W, strain doc1, hits give low values 0.988 | locus YGL248W, strain PDE1, hits give low values 1 | locus YGL253W, strain hxk2, hits give low values 1.02 | locus YGR078C, strain PAC10, hits give low values 1.03 and 0.994 | locus YGR135W, strain pre9, hits give low values 1.01 | locus YGR229C, strain SMI1, hits give low values 1.03 | locus YGR252W, strain gcn5, hits give low values 0.97 | locus YHR013C, strain ard1, hits give low values 0.998 | locus YHR027C, strain rpn1, hits give low values 1.01 | locus YHR030C, strain SLT2, hits give low values 0.992 and 1.01 | locus YHR079C, strain IRE1 (second series), hits give low values 1 | locus YHR079C, strain IRE1, hits give low values 1.03 | locus YHR094C, strain hxt1, hits give low values 0.973 | locus YHR129C, strain ARP1, hits give low values 1 | locus YHR142W, strain chs7, hits give low values 1.03 | locus YHR200W, strain rpn10, hits give low values 0.975 | locus YIL066C, strain RNR3, hits give low values 1.01 | locus YIL073C, strain SPO22, hits give low values 0.902 | locus YIL125W, strain kgd1, hits give low values 0.987 | locus YIR030C, strain dcg1, hits give low values 0.982 | locus YJL092W, strain hpr5, hits give low values 0.998 | locus YJL095W, strain BCK1 (second series), hits give low values 0.999 | locus YJL095W, strain BCK1, hits give low values 1.06 and 1.02 | locus YJL115W, strain asf1, hits give low values 1.01 | locus YJL129C, strain trk1, hits give low values 1 | locus YJL134W, strain LCB3, hits give low values 0.994 | locus YJL154C, strain vps35, hits give low values 0.995 | locus YJL164C, strain tpk1, hits give low values 1 | locus YJL166W, strain qcr8, hits give low values 0.965 | locus YJL168C, strain set2, hits give low values 0.988 | locus YJL187C, strain SWE1 (second series), hits give low values 1.02 | locus YJR043C, strain POL32, hits give low values 0.987 | locus YJR066W, strain TOR1, hits give low values 0.921 | locus YJR075W, strain HOC1, hits give low values 1.08
